In PubChem BioAssay AID1159580 (chemical genetic matrix, 2015):
“And” between values parts separate entries of the source, which are not always exact repeats. Equal values may be shown once. The campaign covered roughly 5,500 compounds. About 2,000 (36%) were called active. Not shown: some 18% with an inconclusive outcome. No stated cut-off is given here; in the data, active means normalized growth mostly below about 0.91 (no sharp cut-off); inconclusive means no clear call, values can overlap the other calls; inactive means mostly above about 0.92. Some of the results follow. The source holds several records for some structures; these can differ, active in one and inactive in another.

Test: chemical genetic growth profiling, strain panel (AID 1159580);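 further: tested at 20 µM; growth read once vehicle control cultures reached saturation at 30 °C; 1 = growth at the plate median or of vehicle wells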
Conditions: S. cerevisiae deletion strains, growth OD

O=c1c(O)c(-c2ccc(O)c(O)c2)oc2cc(O)cc(O)c12
normalized growth (locus YAL013W, strain DEP1, stronger effect = lower value): 0.973 (inactive) and 0.979 (inactive)
normalized growth (locus YAL021C, strain ccr4, stronger effect = lower value): 0.659 (active)
normalized growth (locus YAL026C, strain drs2, stronger effect = lower value): 0.782 (active)
normalized growth (locus YAL030W, strain snc1, stronger effect = lower value): 0.94 (inactive)
normalized growth (locus YAL040C, strain CLN3, stronger effect = lower value): 1.07 (inactive)
normalized growth (locus YBL061C, strain skt5, stronger effect = lower value): 0.832 (active)
normalized growth (locus YBR009C, strain hhf1, stronger effect = lower value): 0.919 (inactive)
normalized growth (locus YBR021W, strain FUR4, stronger effect = lower value): 0.992 (inactive)
normalized growth (locus YBR023C, strain chs3, stronger effect = lower value): 0.778 (active)
normalized growth (locus YBR171W, strain sec66, stronger effect = lower value): 0.997 (inactive)
normalized growth (locus YBR229C, strain ROT2, stronger effect = lower value): 0.993 (inactive)
normalized growth (locus YBR231C, strain swc5, stronger effect = lower value): 0.767 (active)
normalized growth (locus YBR279W, strain paf1, stronger effect = lower value): 0.848 (active)
normalized growth (locus YCL011C, strain gbp2, stronger effect = lower value): 0.847 (active)
normalized growth (locus YCL016C, strain dcc1, stronger effect = lower value): 0.877 (active)
normalized growth (locus YCL029C, strain bik1, stronger effect = lower value): 0.982 (inactive)
normalized growth (locus YCL061C, strain MRC1 (second series), stronger effect = lower value): 0.996 (inactive)
normalized growth (locus YCL069W, strain vba3, stronger effect = lower value): 0.92 (active)
normalized growth (locus YCR088W, strain abp1, stronger effect = lower value): 0.993 (inactive)
normalized growth (locus YDL005C, strain med2, stronger effect = lower value): 0.992 (inactive)
normalized growth (locus YDL035C, strain GPR1, stronger effect = lower value): 0.906 (inactive)
normalized growth (locus YDL040C, strain nat1, stronger effect = lower value): 0.974 (inactive)
normalized growth (locus YDL074C, strain BRE1, stronger effect = lower value): 0.848 (inactive)
normalized growth (locus YDL101C, strain DUN1, stronger effect = lower value): 0.98 (inactive)
normalized growth (locus YDL134C, strain PPH21, stronger effect = lower value): 0.932 (inactive)
normalized growth (locus YDL185W, strain tfp1, stronger effect = lower value): 1.01 (inactive)
normalized growth (locus YDL192W, strain arf1, stronger effect = lower value): 0.958 (inactive)
normalized growth (locus YDR001C, strain nth1, stronger effect = lower value): 0.988 (inactive)
normalized growth (locus YDR069C, strain doa4, stronger effect = lower value): 0.728 (active)
normalized growth (locus YDR101C, strain arx1, stronger effect = lower value): 1.02 (inactive)
normalized growth (locus YDR137W, strain rgp1, stronger effect = lower value): 0.897 (inactive)
normalized growth (locus YDR150W, strain NUM1, stronger effect = lower value): 0.978 (inactive)
normalized growth (locus YDR159W, strain sac3, stronger effect = lower value): 0.974 (inactive)
normalized growth (locus YDR162C, strain NBP2, stronger effect = lower value): 0.908 (inactive)
normalized growth (locus YDR195W, strain ref2): 1.04 (inactive)
normalized growth (locus YDR297W, strain sur2, stronger effect = lower value): 0.899 (active)
normalized growth (locus YDR318W, strain mcm21, stronger effect = lower value): 0.967 (inactive)
normalized growth (locus YDR334W, strain swr1, stronger effect = lower value): 0.855 (active)
normalized growth (locus YDR335W, strain msn5, stronger effect = lower value): 0.828 (active)
normalized growth (locus YDR363W, strain ESC2, stronger effect = lower value): 1.01 (inactive)
normalized growth (locus YDR388W, stronger effect = lower value): 0.943 (inactive)
normalized growth (locus YDR392W, strain spt3, stronger effect = lower value): 0.781 (inactive)
normalized growth (locus YDR502C, strain sam2, stronger effect = lower value): 0.955 (inactive)
normalized growth (locus YEL003W, strain gim4, stronger effect = lower value): 0.879 (active)
normalized growth (locus YEL037C, strain rad23, stronger effect = lower value): 0.885 (active)
normalized growth (locus YEL061C, strain CIN8 (second series), stronger effect = lower value): 0.963 (inactive)
normalized growth (locus YEL061C, strain CIN8, stronger effect = lower value): 0.946 (inactive)
normalized growth (locus YER002W, strain NOP16, stronger effect = lower value): 1 (inactive)
normalized growth (locus YER015W, strain faa2, stronger effect = lower value): 0.817 (active)
normalized growth (locus YER016W, strain bim1, stronger effect = lower value): 0.911 (active)
normalized growth (locus YER110C, stronger effect = lower value): 1.04 (inactive)
normalized growth (locus YER111C, strain swi4, stronger effect = lower value): 0.895 (active)
normalized growth (locus YER155C, strain BEM2 (second series), stronger effect = lower value): 0.899 (inactive)
normalized growth (locus YER155C, strain BEM2, stronger effect = lower value): 1.02 (inactive)
normalized growth (locus YER167W, strain BCK2, stronger effect = lower value): 0.976 (inactive)
normalized growth (locus YFR010W, strain ubp6, stronger effect = lower value): 0.9 (active)
normalized growth (locus YGL078C, strain dbp3, stronger effect = lower value): 0.999 (inactive)
normalized growth (locus YGL086W, strain mad1, stronger effect = lower value): 0.915 (active)
normalized growth (locus YGL167C, strain pmr1, stronger effect = lower value): 0.977 (inactive)
normalized growth (locus YGL173C, strain kem1, stronger effect = lower value): 0.826 (active)
normalized growth (locus YGL227W, strain vid30, stronger effect = lower value): 1 (inactive)
normalized growth (locus YGL240W, strain doc1, stronger effect = lower value): 0.997 (inactive)
normalized growth (locus YGL248W, strain PDE1, stronger effect = lower value): 0.928 (inactive)
normalized growth (locus YGL253W, strain hxk2, stronger effect = lower value): 0.83 (active)
normalized growth (locus YGR078C, strain PAC10, stronger effect = lower value): 0.887 (inactive) and 0.991 (inactive)
normalized growth (locus YGR135W, strain pre9, stronger effect = lower value): 0.91 (inactive)
normalized growth (locus YGR229C, strain SMI1, stronger effect = lower value): 0.542 (active) and 0.965 (inactive)
normalized growth (locus YGR252W, strain gcn5, stronger effect = lower value): 0.804 (inactive)
normalized growth (locus YHR013C, strain ard1, stronger effect = lower value): 0.796 (active)
normalized growth (locus YHR027C, strain rpn1, stronger effect = lower value): 0.807 (active)
normalized growth (locus YHR030C, strain SLT2, stronger effect = lower value): 0.951 (inactive) and 0.997 (inactive)
normalized growth (locus YHR079C, strain IRE1 (second series), stronger effect = lower value): 1.02 (inactive)
normalized growth (locus YHR079C, strain IRE1, stronger effect = lower value): 0.981 (inactive)
normalized growth (locus YHR094C, strain hxt1, stronger effect = lower value): 1.04 (inactive)
normalized growth (locus YHR129C, strain ARP1, stronger effect = lower value): 0.926 (inactive)
normalized growth (locus YHR142W, strain chs7, stronger effect = lower value): 0.735 (active)
normalized growth (locus YHR200W, strain rpn10, stronger effect = lower value): 0.941 (inactive)
normalized growth (locus YIL066C, strain RNR3, stronger effect = lower value): 0.882 (inactive)
normalized growth (locus YIL073C, strain SPO22, stronger effect = lower value): 0.854 (inactive)
normalized growth (locus YIL125W, strain kgd1, stronger effect = lower value): 1 (inactive)
normalized growth (locus YIR030C, strain dcg1, stronger effect = lower value): 1.03 (inactive)
normalized growth (locus YJL092W, strain hpr5, stronger effect = lower value): 0.955 (inactive)
normalized growth (locus YJL095W, strain BCK1 (second series), stronger effect = lower value): 0.858 (active)
normalized growth (locus YJL095W, strain BCK1, stronger effect = lower value): 0.773 (active) and 0.993 (inactive)
normalized growth (locus YJL115W, strain asf1, stronger effect = lower value): 0.962 (inactive)
normalized growth (locus YJL129C, strain trk1, stronger effect = lower value): 0.913 (inactive)
normalized growth (locus YJL134W, strain LCB3, stronger effect = lower value): 0.988 (inactive)
normalized growth (locus YJL154C, strain vps35, stronger effect = lower value): 0.985 (inactive)
normalized growth (locus YJL164C, strain tpk1, stronger effect = lower value): 0.868 (active)
normalized growth (locus YJL166W, strain qcr8, stronger effect = lower value): 0.913 (inactive)
normalized growth (locus YJL168C, strain set2, stronger effect = lower value): 1.02 (inactive)
normalized growth (locus YJL187C, strain SWE1 (second series), stronger effect = lower value): 0.895 (inactive)
normalized growth (locus YJR043C, strain POL32, stronger effect = lower value): 0.905 (inactive)
normalized growth (locus YJR066W, strain TOR1, stronger effect = lower value): 0.931 (inactive)
normalized growth (locus YJR075W, strain HOC1, stronger effect = lower value): 0.982 (inactive) and 0.99 (inactive)
